Reference: PubChem BioAssay
Active and inactive are the calls of the source.

Experiments:
[1] = test system: Human papillomavirus type 1a protein E7 (residues 44-93); experiment: HPV1a E7 fragment binders on microarrays, primary screen, biochemical, small-molecule microarray, residues 44-93, 635 nm fluorescence (AID 1108); details: small-molecule microarray binding, fluorescence 635 nm; higher = more signal;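 also: E7 fragment applied at 1 µg/mL in TBST for 1 h at 4 C; score combines spot fluorescence with its signal to noise ratio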
[2] = modulators of HCV replicon luciferase signal, primary screen, HCV replication inhibitor project, Huh7 cells, luciferase reporter (AID 1109); details: 48 h, higher = more signal;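 also: huh7 hepatoma cells harbouring a luciferase neomycin HCV replicon reporter; luciferase luminescence as measure of HCV replicon replication; test concentration not given here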
[3] = target: Left-right determination factor 2 (Homo sapiens) (UniProt O00292); experiment: LEFTY2 binders on small-molecule microarrays, primary screen, biochemical, small-molecule microarray, 635 nm fluorescence scan (AID 1110); details: LEFTY2 binding, higher = more signal
[4] = target: Calmodulin-1 (Homo sapiens) (UniProt P0DP23); experiment: CALM1 binders on microarrays, EGTA buffer, profiling panel, biochemical, small-molecule microarray, Cy5-labelled CALM1 (AID 1111); details: Cy5-CALM1 binding fluorescence, higher = more signal;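 also: labelled calmodulin applied in Tris saline Tween buffer holding calcium plus EGTA and DTT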
[5] = target: Calmodulin-1 (Homo sapiens) (UniProt P0DP23); experiment: calcium-bound CALM1 binders on microarrays, profiling panel, artefact control for SMM control-protein annotation, biochemical, small-molecule microarray, Cy5-labelled CALM1, plus calcium (AID 1112); details: Cy5-CALM1 binding fluorescence, higher = more signal;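 also: score merges spot fluorescence with signal to noise from triplicate slides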
[6] = small-molecule microarray binders of probe aWnt5a, primary screen, biochemical, biotinylated probe, 635/667 nm fluorescence (AID 1113); details: higher = more signal;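 also: score merges 667 nm fluorescence intensity with signal-to-noise per printed feature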
[7] = small-molecule microarray binders of probe aShh, primary screen, biochemical, biotinylated probe, 635/667 nm fluorescence (AID 1114); details: higher = more signal;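 also: probe is biotin-labelled aShh protein from a stem cell growth factor screen; measures binding of labelled protein to compounds printed on the slide; score merges feature fluorescence at 667 nm with signal-to-noise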
[8] = small-molecule microarray binders of probe aNog, primary screen, biochemical, biotinylated probe, 635/667 nm fluorescence (AID 1115); details: higher = more signal;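 also: probe is biotinylated aNog protein used at 0.15 µg/mL for 1 h at 4 C; z-score combines 667 nm fluorescence of each spot with its signal to noise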
[9] = target: Torsin-1A-interacting protein 1 (Homo sapiens) (UniProt Q5JTV8); experiment: LAP1 binders from COS7 cell lysate, primary screen, small-molecule microarray, 635/667 nm fluorescence (AID 1116); details: COS7-hLAP1 lysate binding, 635 nm fluorescence, higher = more signal
[10] = target: Alpha-bungarotoxin (Bungarus multicinctus) (UniProt P60615); experiment: alpha-bungarotoxin binders on microarray, profiling panel, artefact control for SMM control protein annotation, biochemical, small-molecule microarray, Alexa647 label, 635/667 nm fluorescence (AID 1117); details: alpha-BTX-A647 binding fluorescence, higher = more signal
[11] = target: Albumin (Bos taurus) (UniProt P02769); experiment: bovine serum albumin binders on microarray, profiling panel, artefact control for SMM control protein annotation, biochemical, small-molecule microarray, Alexa647 label, 635/667 nm fluorescence (AID 1118); details: BSA-A647 binding, fluorescence 635 nm, higher = more signal;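 also: score merges 667 nm emission intensity and signal-to-noise per printed compound spot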
[12] = small-molecule microarray binders of probe aXIP, primary screen, biochemical, NeuroSMM set, 635/667 nm fluorescence (AID 1119); details: higher = more signal, called active from +8 up or from −8 down;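 also: probe is the protein aXip251-270 applied at 1 µg/mL to compound-printed slides; binding of probe to printed compounds measured as 667 nm fluorescence plus signal to noise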
[13] = small-molecule binders of probe aNOTCH3, primary screen, biochemical, small-molecule microarray, 635/667 nm fluorescence (AID 1120); details: higher = more signal;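 also: probe is a biotin-tagged antibody raised against NOTCH3 rather than NOTCH3 protein; score merges spot fluorescence near 667 nm with spot signal to noise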
[14] = small-molecule binders of probe aNOTCH2, primary screen, biochemical, small-molecule microarray, 635/667 nm fluorescence (AID 1121); details: higher = more signal;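 also: score merges feature fluorescence read at 667 nm with its signal to noise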
[15] = target: Carbonic anhydrase 2 (Homo sapiens) (UniProt P00918); experiment: CAII small-molecule binders, profiling panel, biochemical, small-molecule microarray, Alexa647-labelled CAII (AID 1122); details: CAII-A647 binding fluorescence, higher = more signal
[16] = COS7 lysate on small-molecule microarray, probe aHis, 635 nm (AID 1123); details: COS7 cell lysate, fluorescence, higher = more signal;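 also: z-score combines 667nm fluorescence intensity with signal-to-noise per printed compound spot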
[17] = compound binding in COS7 lysate, probe aLAP1, primary screen, cell lysate, small-molecule microarray (AID 1124); details: probe aLAP1, fluorescence, higher = more signal;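 also: lysate comes from COS7 cells expressing LAP1 and is applied at 0.3 µg/mL; score merges spot fluorescence near 667 nm with signal-to-noise over triplicate slides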
[18] = test system: Sam68 (KHDRBS1); experiment: Sam68 small-molecule binders, primary screen, biochemical, small-molecule microarray, 635 nm fluorescence (AID 1125); details: small-molecule microarray binding, higher = more signal;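 also: score merges 667 nm channel intensity with signal to noise over triplicate slides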
[19] = test system: Chordin-like protein 2 (CHRDL2); experiment: CHRDL2 small-molecule binders, primary screen, biochemical, small-molecule microarray, 635 nm fluorescence (AID 1126); details: small-molecule microarray binding, fluorescence 635 nm; higher = more signal;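 also: printed compound slides probed with Chrdl2 protein at 4 µg/mL for 1 h at 4 C; score merges 667 nm emission intensity with signal to noise over three replicate slides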
[20] = target: Concanavalin-A (Canavalia ensiformis) (UniProt P02866); experiment: ConA small-molecule binders, primary screen, artefact control for SMM control protein annotation, biochemical, small-molecule microarray, Alexa647 label, 635 nm (AID 1127); details: ConA-A647 binding fluorescence, higher = more signal;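 also: z combines 667 nm emission intensity with signal-to-noise across three replicate slides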
Sequence of Concanavalin-A (Canavalia ensiformis) (P02866 whole entry, looked up): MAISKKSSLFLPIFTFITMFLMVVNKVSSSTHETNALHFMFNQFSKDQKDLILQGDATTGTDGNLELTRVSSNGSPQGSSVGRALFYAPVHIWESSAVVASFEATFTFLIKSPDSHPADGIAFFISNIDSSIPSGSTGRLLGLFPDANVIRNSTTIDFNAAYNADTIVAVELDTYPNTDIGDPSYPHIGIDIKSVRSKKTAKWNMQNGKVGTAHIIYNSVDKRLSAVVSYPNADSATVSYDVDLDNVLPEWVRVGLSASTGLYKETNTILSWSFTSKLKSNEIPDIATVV

Sequence of Torsin-1A-interacting protein 1 (Homo sapiens) (Q5JTV8 whole entry, looked up): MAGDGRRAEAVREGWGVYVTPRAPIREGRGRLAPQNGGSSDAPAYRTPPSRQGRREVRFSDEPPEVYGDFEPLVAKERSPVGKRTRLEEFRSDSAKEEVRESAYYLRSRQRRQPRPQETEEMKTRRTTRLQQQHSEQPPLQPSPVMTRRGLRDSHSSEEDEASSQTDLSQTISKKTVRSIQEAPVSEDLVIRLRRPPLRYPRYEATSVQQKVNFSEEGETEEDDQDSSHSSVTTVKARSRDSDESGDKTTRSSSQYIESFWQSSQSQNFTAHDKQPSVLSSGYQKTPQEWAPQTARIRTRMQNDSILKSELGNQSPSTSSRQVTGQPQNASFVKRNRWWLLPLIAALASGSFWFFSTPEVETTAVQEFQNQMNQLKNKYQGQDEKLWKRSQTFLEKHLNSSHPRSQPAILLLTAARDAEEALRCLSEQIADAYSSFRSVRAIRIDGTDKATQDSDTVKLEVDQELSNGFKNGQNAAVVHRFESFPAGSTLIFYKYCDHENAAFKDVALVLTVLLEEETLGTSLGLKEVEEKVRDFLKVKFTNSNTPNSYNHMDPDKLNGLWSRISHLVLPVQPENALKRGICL
Sequence of Left-right determination factor 2 (Homo sapiens) (O00292 whole entry, looked up): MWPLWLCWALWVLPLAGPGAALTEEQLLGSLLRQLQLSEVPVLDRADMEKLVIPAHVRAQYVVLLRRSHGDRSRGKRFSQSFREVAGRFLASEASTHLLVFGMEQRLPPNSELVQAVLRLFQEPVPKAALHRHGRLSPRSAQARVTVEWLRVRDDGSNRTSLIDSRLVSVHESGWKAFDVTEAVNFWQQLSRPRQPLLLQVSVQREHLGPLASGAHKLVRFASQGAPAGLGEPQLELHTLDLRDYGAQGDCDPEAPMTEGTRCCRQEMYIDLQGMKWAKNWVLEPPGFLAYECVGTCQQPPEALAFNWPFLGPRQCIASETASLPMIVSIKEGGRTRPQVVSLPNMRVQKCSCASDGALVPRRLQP
Sequence of Alpha-bungarotoxin (Bungarus multicinctus) (P60615 whole entry, looked up): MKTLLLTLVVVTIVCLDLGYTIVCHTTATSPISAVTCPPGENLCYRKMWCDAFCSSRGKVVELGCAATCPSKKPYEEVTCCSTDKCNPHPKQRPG
Sequence of Albumin (Bos taurus) (P02769 whole entry, looked up): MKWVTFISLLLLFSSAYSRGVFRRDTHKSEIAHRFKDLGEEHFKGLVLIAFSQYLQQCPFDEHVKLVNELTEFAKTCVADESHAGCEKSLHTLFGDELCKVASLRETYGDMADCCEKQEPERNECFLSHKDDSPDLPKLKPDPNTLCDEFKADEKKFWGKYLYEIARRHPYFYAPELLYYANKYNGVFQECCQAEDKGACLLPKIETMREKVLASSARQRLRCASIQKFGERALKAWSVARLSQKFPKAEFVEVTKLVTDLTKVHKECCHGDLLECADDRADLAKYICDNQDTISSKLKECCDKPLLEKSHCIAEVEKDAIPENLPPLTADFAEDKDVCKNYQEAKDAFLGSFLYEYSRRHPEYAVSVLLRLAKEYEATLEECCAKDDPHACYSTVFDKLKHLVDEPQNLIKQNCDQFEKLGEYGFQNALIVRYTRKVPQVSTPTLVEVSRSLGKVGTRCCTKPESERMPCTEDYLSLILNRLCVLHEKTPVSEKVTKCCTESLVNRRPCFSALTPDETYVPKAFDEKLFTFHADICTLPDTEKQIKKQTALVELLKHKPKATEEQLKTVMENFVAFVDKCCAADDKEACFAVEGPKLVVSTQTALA

SMILES | composite z-score [1] | z-score [2] | composite z-score [3] | composite z-score [4] | composite z-score [5] | composite z-score [6] | composite z-score [7] | composite z-score [8] | composite z-score [9] | composite z-score [10] | composite z-score [11] | composite Z-score [12] | composite z-score [13] | composite z-score [14] | composite z-score [15] | composite z-score [16] | composite z-score [17] | composite z-score [18] | composite z-score [19] | composite z-score [20]
C=C(CCCC)/C(=C/C[C@H](OC(C)=O)c1cccc(OCCO)c1)c1cnc2ccccc2c1 | -0.114 | -2.3 | -0.234 | -0.437 | -0.896 | -0.0684 | 0.0723 | 0.0664 | 0.558 | 0.387 | -0.0372 | -0.325 (inactive) | -0.135 | -0.149 | 0.84 | -0.66 | -0.207 | 0.0549 | 0.466 | 0.116
C=CCOC(=O)[C@@H]1[C@H]2C(=O)O[C@H](c3ccccc3)[C@H](c3ccccc3)N2[C@H](c2ccc(OCCOC(=O)[C@H]3C[C@H]4C(=O)NCC(=O)N4[C@H]3c3cccc(OCCO)c3)cc2)[C@@]12C(=O)Nc1ccc(I)cc12 | 0.534 | -0.582 | 0.553 | 1.33 | 0.0237 | -0.0327 | 0.147 | -0.381 | 1.61 | 1.39 | -0.735 | 0.614 (inactive) | -0.006 | -0.06 | 0.636 | 1.96 | 0.397 | 1.3 | 1.02 | 1.19
CC(C)NC(=O)[C@@H]1c2ccccc2C(=O)N(Cc2ccccc2C(F)(F)F)[C@H]1c1ccc(CO)cc1 | 0.464 | -0.692 | -1.27 | -0.588 | -0.721 | 0.4 | 0.0649 | -1.04 | 0.0048 | -0.198 | -0.273 | -0.483 (inactive) | -0.0144 | -0.0901 | 0.726 | 0.725 | 0.647 | -0.0631 | -0.585 | -0.329
CC(C)=CCCC=C(C)C(O)C1C=CC2C(=O)N(c3ccccc3)C(=O)C2N1Nc1ccc(C#N)cc1 (stereo not given) | 1.4 | -1.96 | -0.111 | 1.46 | -0.175 | -0.0459 | -0.0769 | -0.468 | 0.217 | 0.82 | 0.976 | -0.213 (inactive) | 0.518 | -0.157 | 0.596 | 2.34 | 1.54 | 1.03 | 0.173 | 1.11
C=C(C)[C@@H]1CC=C(C(O)C2C=CC3C(=O)N(C)C(=O)C3N2Nc2ccc([N+](=O)[O-])cc2[N+](=O)[O-])CC1 (stereo not given in full) | 1.45 | -0.44 | 0.265 | 0.79 | 0.441 | 0.101 | 0.302 | 1.46 | 0.958 | 1.95 | 0.689 | -0.37 (inactive) | 0.407 | 0.158 | 0.583 | 2.5 | 0.005 | 1.29 | 0.722 | 1.14
